KLF5 inhibitor – KLF5 expression inhibitors, primary screen, DLD-1 cells, luminescence | DLD-1 KLF5 promoter-luciferase reporter | inhibition, % at 5 µM | actives 0.23% (n = 290,000) | AID 1700, 2009;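 active = inhibition above a per-plate limit of that plate's mean compound inhibition plus 3 SD, cut at about 60% in these data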;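 also: 0% = DMSO wells and 100% = LY294002 at 200 µM; higher means less KLF5 promoter-driven luciferase light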
IEC-6 cytotox – cytotoxicity in IEC-6 intestinal epithelial cells, primary screen, cytotoxicity control for KLF5 inhibitor project, cell-based, luminescence. IEC-6 cytotoxicity, luminescence viability. actives 0.78% (n = 290,000). inhibition, % at 5 µM; in the data active = inhibition above about 22%;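 also: 0% = plate median of test compound wells and 100% = cytotoxic reference compound wells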
BaF3 parental – parental Ba/F3 cell viability inhibition, counter-screen for JAK2V617F inhibitor project, murine pro-B, CellTiter-Glo luminescence; CellTiter-Glo ATP luminescence; inhibition, % at 5.6 µM; actives 1.1% (n = 220,000);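 active = inhibition above a per-campaign cutoff, the mean inhibition of all tested compounds plus 3 SD, cut at about 27% in these data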;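 also: 0% = DMSO wells and 100% = JAK Inhibitor I control wells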
Ba/F3 V617F tox – reduced viability of JAK2V617F-dependent Ba/F3 cells, primary screen, JAK2V617F inhibitor project, cell-based, Ba/F3 EpoR-JAK2V617F, luminescence; ATP luminescence; inhibition, % at 5.6 µM; actives 1.1% (n = 220,000); AID 1446, 2008;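 active = inhibition above the campaign mean plus 3 SD over all tested compounds, cut at about 24% in these data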;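 also: cytokine-independent growth of Ba/F3 cells driven by EpoR plus mutant JAK2; 0% = DMSO-treated cells and 100% = JAK inhibitor I control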
aSyn 5UTR inh – MLPCN primary screen, SNCA 5' untranslated region | AID 1813, 2009 | inhibition, % (tested at 7.5 µM) | alpha-synuclein 5'UTR reporter, inhibitor activity | actives 0.82% (n = 300,000); in the data active = inhibition above about 60%;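 also: H4 neuroglioblastoma cells stably carrying SNCA 5'UTR luciferase fusion; 0% = DMSO wells and 100% = positive control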
APP 5UTR inh – inhibitors of APP translation via 5'UTR reporter, primary screen, APP 5'UTR luciferase, SH-SY5Y cells; SH-SY5Y APP 5'UTR-luciferase reporter, luminescence; inhibition, % at 2 µM; actives 0.82% (n = 190,000); AID 1285, 2008;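 active = inhibition above a set limit, derived from the sample mean plus 3 SD, cut at about 45% in these data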
* hit, by the source's call. The list is not random: actives were taken first. Their share in the collection is about 2.1%.

Cn1c(O)c(N=NC(=O)c2cc(-c3cccs3)nc3ccccc23)c2ccccc21 was read as KLF5 inhibitor 11.1, IEC-6 cytotox -4.0, BaF3 parental 4.6, Ba/F3 V617F tox -1.3, aSyn 5UTR inh 13.0 and APP 5UTR inh 2.4.
CCOc1ccc(OCc2cccc(C(=O)N3CCCCCC3)c2)cc1 was read as KLF5 inhibitor -61.2, IEC-6 cytotox -0.3, BaF3 parental 11.2, Ba/F3 V617F tox -0.1, aSyn 5UTR inh 76.0* and APP 5UTR inh -113.4.
For COc1ccc(/C=C/c2cc(-c3ccc(C)cc3)o[n+]2C)cc1 the results were KLF5 inhibitor 50.0, IEC-6 cytotox 2.4, BaF3 parental 93.4*, Ba/F3 V617F tox 101.0*, aSyn 5UTR inh 89.2* and APP 5UTR inh -1.1.
COc1cccc(/C=N/NC(=O)c2cc3cc([N+](=O)[O-])ccc3s2)c1O was read as KLF5 inhibitor -20.9, IEC-6 cytotox 4.0, BaF3 parental 0.2, Ba/F3 V617F tox -3.9, aSyn 5UTR inh 107.0* and APP 5UTR inh 50.8*.
Screening Clc1ccc2c(c1)C=Nc1c(NCc3ccccc3)ncnc1O2 returned KLF5 inhibitor -0.5, IEC-6 cytotox -1.3, BaF3 parental 3.3, Ba/F3 V617F tox -1.5, aSyn 5UTR inh 12.5 and APP 5UTR inh -24.5.
`O=C(CNC(=O)c1ccccc1O)N/N=C/c1cc(Br)ccc1OC(=O)/C=C/c1ccco1` gave KLF5 inhibitor 14.9, IEC-6 cytotox -5.3, BaF3 parental 3.3, Ba/F3 V617F tox -1.1, aSyn 5UTR inh 68.1* and APP 5UTR inh 23.7.
Screening COc1cc(Br)cc(/C=N/NC(=O)Cc2ccc(C(F)(F)F)cc2[N+](=O)[O-])c1O returned KLF5 inhibitor -38.4, IEC-6 cytotox -1.9, BaF3 parental 5.3, Ba/F3 V617F tox -2.2, aSyn 5UTR inh 67.5* and APP 5UTR inh 33.2.
For S=C(Nc1ccccc1)N1CCOCC1 the results were KLF5 inhibitor -16.8, IEC-6 cytotox -1.1, BaF3 parental 5.0, Ba/F3 V617F tox 1.1, aSyn 5UTR inh 18.1 and APP 5UTR inh 0.7.
`CC1CC(=O)NN=C1c1ccc(NCCO)c([N+](=O)[O-])c1` (centres undefined) gave KLF5 inhibitor -32.0, IEC-6 cytotox -1.9, BaF3 parental 9.1, Ba/F3 V617F tox 6.5, aSyn 5UTR inh 76.1* and APP 5UTR inh -2.4.
Screening Cn1c2ccc(Br)cc2c2nnc(SCC(=O)O)nc21 returned KLF5 inhibitor 44.1, IEC-6 cytotox 6.1 and aSyn 5UTR inh 62.0*.
For O=C(NCCN1CCOCC1)c1ccncc1 the results were KLF5 inhibitor 3.4, IEC-6 cytotox -7.6, BaF3 parental 1.5, Ba/F3 V617F tox -1.1, aSyn 5UTR inh 10.8 and APP 5UTR inh -14.1.
`Cc1cc(C)c(C(=O)N2CCCC(N3CCN(c4ccc(F)cc4)CC3)C2)o1` (centres undefined) gave KLF5 inhibitor 3.9, IEC-6 cytotox 5.5 and aSyn 5UTR inh -8.8.
Screening COc1cccc(OCC(=O)Nc2c3c(nn2-c2ccc(F)cc2)CS(=O)(=O)C3)c1 returned KLF5 inhibitor -18.9, IEC-6 cytotox -3.6 and aSyn 5UTR inh 8.2.
For C/C(Cl)=C\Cn1c(O)c(N=NC(N)=S)c2ccccc21 the results were KLF5 inhibitor 20.3, IEC-6 cytotox -6.9, BaF3 parental 6.1, Ba/F3 V617F tox 5.1, aSyn 5UTR inh 45.5 and APP 5UTR inh 11.1.
CCOC(=O)c1c(S(=O)(=O)Nc2ccccn2)c(C)n(C)c1C was read as KLF5 inhibitor -23.2, IEC-6 cytotox -7.1 and aSyn 5UTR inh -1.3.
For CC1CCCC(C)N1CCCNC(=O)Cn1ncc2c3ccccc3n(C)c2c1=O (centres undefined) the results were KLF5 inhibitor -12.3, IEC-6 cytotox -2.3 and aSyn 5UTR inh 7.2.
Screening Cc1ccccc1C(=O)N/N=C/c1ccc([N+](=O)[O-])s1 returned KLF5 inhibitor -20.1, IEC-6 cytotox 1.7, BaF3 parental 5.3, Ba/F3 V617F tox 2.5, aSyn 5UTR inh 93.4* and APP 5UTR inh 43.0.
